Source: PubChem (several laboratories)
Compounds with a hit are over-represented: about 3.5% of the library has one in this group of screens.
Mtb UGM inh = M. tuberculosis UGM enzyme inhibitors, primary screen, biochemical, fluorescence polarization, single point; UDP-galactopyranose mutase (Mycobacterium tuberculosis (strain ATCC 25618 / H37Rv)), …; purified UGM, fluorescence polarization probe displacement; inhibition, % at 10 µM; 320,000 compounds, 0.06% hits; in the data active = inhibition above about 10%, passing the limit was not always enough
Rv3671c protease = Rv3671c serine protease inhibitors, primary screen, biochemical, fluorescence polarization, M. tuberculosis H37Rv. 320,000 compounds, 0.048% hits. inhibition, % at 5.96 µM. P9WHR9. AID 2606, 2010; in the data active = inhibition above about 38%;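 also: extracellular domain of Rv3671c used as enzyme; 0% = enzyme with DMSO and 100% = no enzyme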
GDH-TPI counter-1 = GDH-TPI coupling enzyme inhibitors, primary screen, artefact control for M. tuberculosis FBA inhibitor project, biochemical, absorbance, full deck. 360,000 compounds, 1.2% hits. inhibition, % at 4.8 µM. GDH-TPI coupled enzyme counterscreen, NADH absorbance; in the data active = inhibition above about 30%;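 also: 0% = DMSO wells and 100% = wells lacking the enzyme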
FBA Mtb inh = Mtb FBA enzyme inhibitors, primary screen, biochemical, fluorescence, strain H37Rv; Fructose-bisphosphate aldolase (Mycobacterium tuberculosis (strain ATCC 25618 / H37Rv)), …; purified M. tuberculosis FBA, fluorescence read-out; inhibition, % at 1 µM; 360,000 compounds, 2.3% hits;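 also: 0% = vehicle and 100% = reference inhibitor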
Target sequence (P9WQA3 whole entry, looked up): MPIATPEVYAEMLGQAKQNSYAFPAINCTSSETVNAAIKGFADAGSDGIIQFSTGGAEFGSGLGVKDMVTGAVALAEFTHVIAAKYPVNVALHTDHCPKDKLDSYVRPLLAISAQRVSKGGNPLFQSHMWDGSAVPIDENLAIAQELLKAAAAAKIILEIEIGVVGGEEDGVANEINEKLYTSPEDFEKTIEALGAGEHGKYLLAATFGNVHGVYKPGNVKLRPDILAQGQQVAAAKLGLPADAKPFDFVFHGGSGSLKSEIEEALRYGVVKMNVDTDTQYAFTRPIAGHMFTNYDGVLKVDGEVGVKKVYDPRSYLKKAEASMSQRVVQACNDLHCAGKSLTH
Mtb FBA confirm = M. tuberculosis aldolase blockers, biochemical, fluorescence, strain H37Rv, confirmation | purified M. tuberculosis FBA, fluorescence read-out | 5,600 compounds, 78% hits | AID 651616, 2012 | inhibition, % at 1 µM | shares compounds with FBA Mtb inh;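 also: 0% = vehicle wells and 100% = reference inhibitor wells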
GDH-TPI counter-2 = GDH-TPI coupling enzyme inhibitors, artefact control for M. tuberculosis FBA inhibitor project, biochemical, fluorescence, high throughput; shares compounds with FBA Mtb inh; GDH-TPI coupled enzyme counterscreen; inhibition, % at 1 µM; 5,600 compounds, 81% hits; in the data active = inhibition above about 10%
The depositor's hits bear a star; . = no result given; + = active, no number. Rule as the data show it, unless noted: active = inhibition above about 27%; inactive = the rest.

SMILES	Mtb UGM inh	Rv3671c protease	GDH-TPI counter-1	FBA Mtb inh	Mtb FBA confirm	GDH-TPI counter-2
Cc1ccc(-n2c(C)cc(/C=N/NC(=O)Cn3c4ccccc4c(=O)c4ccccc43)c2C)cc1	0	-16	12	74*	133*	119*
CCOc1c2ccc(C(=O)NC3CCCc4ccccc43)cc2nn1C (configuration not stated)	6	-9	5	59*	30*	22*
COc1ccc2[nH]c3c(c2c1)CCN=C3C	-3	4	16	0	.	.
Cc1cc(N2CCOCC2)nc2ccc(NC(=O)CCC(=O)N3CCN(c4cccc(C(F)(F)F)c4)CC3)cc12	2	-4	11	35*	54*	40*
CCOC(=O)c1cc(C#N)c(SCC(=O)O)[nH]c1=O	9	10	17	43*	32*	22*
CCOc1ccc(-c2nnc(-c3ccccc3)o2)cc1	1	-10	4	91*	88*	74*
Cc1ccc(C)c(N2CCN(C(=S)Nc3ccc4nc(N5CCOCC5)cc(C)c4c3)CC2)c1	4	15	9	27*	89*	64*
CCCn1nnc(NC(=S)NC(=O)C(C)(C)C)n1	2	-8	0	-9	.	.
O=C(O)CN1C(=O)C(=O)N(Cc2ccc(Cl)c(Cl)c2)C1=O	2	2	7	1	.	.
Cc1ccc(C(=O)OCC(=O)Nc2c(C)nn(-c3ccccc3)c2C)c(O)c1	.	.	15	5	.	.
COc1ccc(C)c(NC(=O)NCCc2cnc[nH]2)c1	0	3	4	2	.	.
CC1CN(C(=O)COc2coc(CN3CCc4ccccc4C3)cc2=O)CC(C)O1 (configuration not stated)	-1	4	-7	-1	.	.
COC(=O)c1ccc(NC2CC(=O)N(c3ccccc3C)C2=O)cc1 (configuration not stated)	-2	5	-4	1	.	.
Cc1oc2c(CN3CCOCC3)c(O)ccc2c(=O)c1-c1ccc(Br)cc1	-1	8	10	68*	4	-4
C[C@H](NC(=O)c1cc2cc(Cl)ccc2n1C)C(=O)N1CCC[C@H]1C(=O)O	1	-6	-8	7	.	.
CN[C@H]1C[C@H]2c3[nH]c4ccc(-c5cccc(C)c5)cc4c3CCN2C[C@H]1[C@H](C)O	.	.	5	4	.	.
Cc1oc2ccccc2c1-c1cn2c(n1)SCC2	1	-7	5	102*	52*	41*
CCC(C)n1c(=N)c(C#N)cc2c(=O)n3cccc(C)c3nc21 (configuration not stated)	2	0	1	20	.	.
Cc1nc2c(-c3ccc(Cl)cc3)c(C)[nH]n2c(=O)c1Cc1ccccc1	3	-4	-2	39*	2	3
CC1(C(=O)NS(=O)(=O)c2ccccc2)CCN1C(=O)CCc1ccccc1 (configuration not stated)	.	.	12	2	.	.
Cc1ccc(-c2cc(C(=O)NCCCN3CCOCC3)c3ccccc3n2)cc1	1	-4	13	50*	7	-5
COc1ccc2cc(C(=O)C3CCCN(Cc4cccc(C)n4)C3)ccc2c1 (configuration not stated)	0	1	3	29*	47*	40*
O=C(/C=C/c1ccc(Br)o1)Nc1nnc(C2CC2)s1	0	-10	.	.	.	.
COCCCNC(=O)c1c(NC(=O)c2ccco2)n(Cc2ccccc2)c2nc3ccccc3nc12	-1	-21	15	45*	47*	37*
CCOC(=O)NN1C(=O)c2ccccc2NC1c1ccccc1F (configuration not stated)	1	-7	2	37*	51*	32*
SMILES	Mtb UGM inh	Rv3671c protease	GDH-TPI counter-1	FBA Mtb inh	Mtb FBA confirm	GDH-TPI counter-2
COc1ccc(C2Nc3ccccc3C(=O)N2NC(C)=O)c(OC)c1 (configuration not stated)	-1	4	11	41*	72*	50*
COc1cc(S(=O)(=O)N2CCn3cccc3C2C)ccc1NC(C)=O (configuration not stated)	-1	6	3	0	.	.
Cc1ccc(NC(=O)N2CCN(c3ncccc3C(F)(F)F)CC2)cc1	0	1	13	1	.	.
CC(=O)NC(c1ccc(F)c(F)c1)c1nc(-c2cc3ccccc3o2)cs1 (configuration not stated)	.	.	9	-1	.	.
CCOc1c(Cl)cc(/C=C/C(=O)N(CC)CC(=O)NCc2cccs2)cc1OC	0	-6	8	7	.	.
CCC1CCCCN1C(=O)c1cc2c(=O)n3cccc(C)c3nc2s1 (configuration not stated)	0	4	7	16	.	.
O=C(O)C1CCCCC1C(=O)NCc1ccc2c(c1)OCO2 (configuration not stated)	1	6	-3	90*	+	162*
O=C(NCc1ccc(F)cc1)c1cc(C2CCCN(C(=O)C3CCCCC3)C2)on1 (configuration not stated)	.	.	4	-3	.	.
Cc1nc(-c2cccs2)sc1C(=O)O	-1	-8	24	24	.	.
Cn1nnnc1SCC(=O)NC1CCCc2ccccc21 (configuration not stated)	-1	0	0	-5	.	.
CCOc1c2ccc(C(=O)NCc3cc(C(F)(F)F)cc(C(F)(F)F)c3)cc2nn1CCOC	0	-1	5	43*	105*	64*
CCOC(=O)Nc1ccc2c(COC(=O)CN(C)S(=O)(=O)c3ccc(C)cc3)cc(=O)oc2c1	1	-16	13	79*	41*	23*
COc1ccc(Cn2c(N)c(C(=O)NCc3ccco3)c3nc4ccccc4nc32)cc1OC	0	-106	18	3	.	.
CN1CCc2c1nc1ccccc1c2N (tested in a mixture with another compound)	0	-4	9	29*	96*	83*
O=c1nc2n(CCO)c3ccccc3cc-2c(=O)[nH]1	.	.	16	96*	77*	56*
Cc1ccc(S(=O)(=O)NN2C(=O)c3ccccc3NC2(C)C)cc1	0	6	4	36*	+	+
COc1c2c(c(OC)c3ccccc13)[C@@]1(OC2)O[C@H](CCO)C[C@H](O)[C@H]1O	.	.	-1	9	.	.
CCCCN(C(=O)c1cccc(S(=O)(=O)N(C)c2ccc(C)cc2)c1)c1c(N)n(CCCC)c(=O)[nH]c1=O	1	-3	9	2	.	.
Cc1ccc(C(CNS(=O)(=O)c2ccc(Cl)cc2)N2CCN(C)CC2)cc1 (configuration not stated)	-4	0	0	-4	.	.
Brc1ccc2nc(-c3c[nH]c4ccccc34)cn2c1	-1	-3	7	-2	.	.
O=C(NCC(c1ccco1)N1CCCC1)c1cccc(S(=O)(=O)N2CCOCC2)c1 (configuration not stated)	-2	-2	-1	2	.	.
COc1cc(OC)cc(C(=O)NNC(=O)CN2C(=O)NC(C)(c3ccc(C)cc3)C2=O)c1 (configuration not stated)	-1	2	-2	1	.	.
Cc1cccc(C)c1NC(=O)C(c1ccc([N+](=O)[O-])cc1)N(C)C(=O)c1ccccn1 (configuration not stated)	3	4	13	1	.	.
Cc1ccc(-c2nn(-c3ccccc3)cc2CO)o1	-4	10	9	33*	76*	54*
CCCCn1nc2cc(C(=O)NC3CCCc4ccccc43)ccc2c1OCC (configuration not stated)	1	1	3	36*	184*	132*
